Out of some 1,300 compounds screened, about 240 (18%) were called active. Roughly 8% stayed inconclusive and do not appear here. How the calls were made is not given here. The list is a sample of the results. Measured potencies and affinities stand elsewhere.
assay: HepG2 cell cytotoxicity, dose response, cytotoxicity control, cherry-picked samples (AID 1159577); settings: HepG2 cytotoxicity counterscreen, plate reader; series mostly up to 19.5 µM

| SMILES | outcome |
| --- | --- |
| CC(C)(C)[S@](=O)N1Cc2cc(C(=O)NC3CCC3)nc(-c3cccc(Br)c3)c2[C@@H]1CCO | inactive |
| COc1ccc(S(=O)(=O)N(C)C[C@@H]2OCc3ccccc3-c3c(n(C)c4ccccc34)C(=O)N([C@@H](C)CO)C[C@@H]2C)cc1 | inactive |
| COc1ccc2c3c(n(C)c2c1)[C@H](CO)N(C(=O)c1cccc(F)c1)CC31CN(C(=O)c2cccc(F)c2)C1 | inactive |
| CO[C@@H]1CN(C)C(=O)c2ccc(NC(=O)c3cc(C)on3)cc2OC[C@@H](C)N(S(=O)(=O)c2cccc(C)c2)C[C@H]1C | inactive |
| CCC(=O)N1CCC2(CC1)CN(Cc1cccc(OC)c1)[C@@H](CO)c1[nH]c3cc(OC)ccc3c12 | inactive |
| C[C@@H]1CN([C@H](C)CO)C(=O)c2c(c3ccccc3n2C)-c2ccccc2CO[C@@H]1CN(C)C(=O)c1cc(Cl)cc(Cl)c1 | inactive |
| COc1ccc(CN2C[C@H](C)[C@@H](OC)CN(C)C(=O)c3cc(NC(=O)c4nc5ccccc5s4)ccc3OC[C@@H]2C)cc1 | inactive |
| CCCNC(=O)Nc1ccc2c(c1)C(=O)N(C)C[C@H](OC)[C@@H](C)CN(C(=O)C1CCOCC1)[C@@H](C)CO2 | inactive |
| C/C=C/c1ccc2c(c1)[C@H]1[C@H](CCN1C(=O)c1ccc3c(c1)OCO3)[C@H](CO)N2 | inactive |
| C/C=C/c1ccc2c(c1)[C@H]1[C@H](CCN1S(=O)(=O)c1cccc(F)c1)[C@@H](CO)N2 | inactive |
| C/C=C/c1ccc(C2[C@H]3CNC[C@@H]2N3Cc2cc(F)ccc2F)cc1 (stereo partly drawn) | inactive |
| C[C@@H]1CN([C@@H](C)CO)S(=O)(=O)c2ccc(/C=C/c3ccccc3)cc2O[C@H]1CN(C)C(=O)c1ccc2c(c1)OCO2 | inactive |
| C[C@@H]1CN([C@@H](C)CO)C(=O)c2cc(NC(=O)Nc3ccccc3)ccc2O[C@@H]1CN(C)C(=O)Nc1cccc2ccccc12 | inactive |
| COc1ccc2c3c([nH]c2c1)[C@@H](CO)N(Cc1ccccc1Cl)CC31CCN(C(=O)C2CC2)CC1 | inactive |
| CCC(=O)N1CC2(C1)CN(Cc1ccc(Cl)cc1)[C@@H](CO)c1[nH]c3cc(OC)ccc3c12 | inactive |
| C/C=C/c1ccc2c(c1)[C@H]1[C@H](CCN1S(=O)(=O)c1ccccc1C)[C@@H](CO)N2 | inactive |
| CO[C@@H]1CN(C)C(=O)c2cc(NC(C)=O)ccc2OC[C@@H](C)N(C(=O)Cc2cccnc2)C[C@H]1C | inactive |
| O=C(C[C@H]1C[C@@H]2c3cc(NC(=O)Nc4ccccc4)ccc3O[C@@H]2[C@H](CO)O1)NCc1ccccc1 | inactive |
| CN(C)CC(=O)N1[C@H](CO)[C@H](c2ccc(-c3cccc(C(=O)N(C)C)c3)cc2)[C@@H]1C#N | inactive |
| CCC(=O)N1[C@H](CO)[C@H](c2ccccc2)[C@@H]1CN(CC)C(=O)c1cccc(F)c1 | inactive |
| C[C@@H]1CN([C@H](C)CO)S(=O)(=O)c2ccc(C3=CCCCC3)cc2O[C@H]1CN(C)C(=O)Cc1ccncc1 | inactive |
| CCCN1[C@H](CO)[C@H](c2ccc(C3=CCCC3)cc2)[C@H]1CN(C(C)=O)C1CCCC1 | inactive |

| SMILES | outcome |
| --- | --- |
| CO[C@@H]1CN(C)C(=O)c2cc(NC(=O)C3CC3)ccc2OC[C@H](C)N(CC2CCCC2)C[C@H]1C | inactive |
| CCc1sc(N2[C@@H](C#N)[C@@H](c3ccccc3-c3ccccc3)[C@@H]2CO)nc1C | inactive |
| CC(C)CNC[C@@H]1[C@@H](c2ccccc2)[C@@H](CO)N1Cc1ccc(F)cc1 | inactive |
| CN1c2ccc(C#Cc3cccnc3)cc2[C@@H]2[C@@H](CCN2C(=O)C2CCC2)[C@@H]1CO | inactive |
| CNC[C@@H]1Oc2cc(C#Cc3cccnc3)ccc2S(=O)(=O)N([C@H](C)CO)C[C@H]1C | inactive |
| COc1cc(CN2CC3(CCN(C(=O)c4cccnc4)CC3)c3c([nH]c4cc(OC)ccc34)[C@@H]2CO)cc(OC)c1 | inactive |
| C[C@H](CO)N1C[C@H](C)[C@@H](CN(C)Cc2ccc(Oc3ccccc3)cc2)OCc2ccccc2-c2c(n(C)c3ccccc23)C1=O | inactive |
| C[C@@H]1CN([C@H](C)CO)C(=O)c2c(c3ccccc3n2C)-c2ccccc2CO[C@@H]1CN(C)Cc1cccc(F)c1 | inactive |
| COc1ccccc1S(=O)(=O)N(C)C[C@@H]1OCc2ccccc2-c2c(n(C)c3ccccc23)C(=O)N([C@@H](C)CO)C[C@@H]1C | inactive |
| C[C@H](CO)N1C[C@H](C)[C@@H](CN(C)Cc2cccc(C(=O)Nc3ccccc3N)c2)OCc2ccccc2-c2c(n(C)c3ccccc23)C1=O | inactive |
| COc1cccc(CN(C)C[C@H]2OCc3ccccc3-c3c(n(C)c4ccccc34)C(=O)N([C@H](C)CO)C[C@@H]2C)c1 | inactive |
| C[C@H]1CN([C@@H](C)CO)C(=O)c2c(c3ccccc3n2C)-c2ccccc2CO[C@@H]1CN(C)Cc1cccc(O)c1 | inactive |
| COc1ccccc1S(=O)(=O)N(C)C[C@H]1OCc2ccccc2-c2c(n(C)c3ccccc23)C(=O)N([C@@H](C)CO)C[C@@H]1C | inactive |
| C[C@H](CO)N1C[C@H](C)[C@@H](CN(C)S(=O)(=O)c2cccc(F)c2)OCc2ccccc2-c2c(n(C)c3ccccc23)C1=O | inactive |
| C[C@H]1CN([C@@H](C)CO)C(=O)c2c(c3ccccc3n2C)-c2ccccc2CO[C@H]1CN(C)C(=O)Nc1ccc(-c2ccccc2)cc1 | inactive |
| C[C@H](CO)N1C[C@H](C)[C@H](CN(C)S(=O)(=O)c2ccc(Cl)cc2)OCc2ccccc2-c2c(n(C)c3ccccc23)C1=O | inactive |
| Cc1ccc(S(=O)(=O)N(C)C[C@H]2OCc3ccccc3-c3c(n(C)c4ccccc34)C(=O)N([C@H](C)CO)C[C@@H]2C)cc1 | inactive |
| O=C(C[C@H]1C[C@H]2c3cc(NC(=O)Cc4ccncc4)ccc3O[C@H]2[C@H](CO)O1)NCc1ccccc1 | inactive |
| COc1cccc(NC(=O)N(C)C[C@@H]2Oc3cc(C#Cc4ccccc4)ccc3S(=O)(=O)N([C@H](C)CO)C[C@@H]2C)c1 | inactive |
| COc1ccc(S(=O)(=O)N(C)C[C@H]2Oc3ncc(-c4ccncc4)cc3C(=O)N([C@H](C)CO)C[C@@H]2C)cc1 | inactive |
| COc1ccc(C#Cc2ccc3c(c2)O[C@@H](CN(C)C(=O)Nc2cccc(OC)c2)[C@H](C)CN([C@H](C)CO)S3(=O)=O)cc1 | inactive |

Reference: PubChem BioAssay AID1159577 (Broad Institute, 2015)
